Reference: PubChem BioAssay (NCATS)
Results filed as inconclusive are left out. A number with no mark means an inactive call. The source made the active and inactive calls. Calls follow the shape of the full dose curve; tested in HEK293 reporter line.

Assay: qHTS for Inhibitors of the Functional Ribonucleoprotein Complex (vRNP) of Lassa (LASV) Arenavirus: LASV Primary Screen - GLuc reporter signal (AID 1347082); also: nearly all actives have a fitted effect of over 60% in size
Settings: LASV minigenome vRNP, Gaussia luciferase reporter; series mostly up to 57.5 µM; activity change, negative = inhibition: at the top concentration
% is scaled to controls: 0 for no effect and ±100 for the full control effect; potency is read from the fitted curve at half-maximal effect.

Row | Compound | activity change, negative = inhibition | Potency
1 | COc1ccc(-c2cnc(-c3cccnc3)o2)cc1 | -3.35% | 
2 | CC1OCCC1=O (stereo not given) | -2.79% [at 115 µM] | 
3 | CC[C@H]1O[C@]2(CC[C@@H]1C)C[C@@H]1C[C@@H](C/C=C(\C)C[C@@H](C)/C=C/C=C3\CO[C@@H]4[C@H](O)C(C)=C[C@@H](C(=O)O1)[C@]34O)O2 | -6.59% | 
4 | CCOc1ccc(O)cc1 | -3.13% [at 115 µM] | 
5 | O=C(NCCCCNCCCNC(=O)c1ccccc1)c1ccccc1 | 3.85% | 
6 | Cn1cc(C=C2C(=O)Nc3cccnc32)c2ccccc21 | -5.87% | 
7 | O=c1c2ccccc2nc2n1CCC2 | -0.463% | 
8 | O=C(O)[C@H]1NC[C@H]2C[C@H]21 | 0.419% | 
9 | COC(=O)c1cc(O)cc(OC)c1C(=O)c1c(O)cc(C)cc1O | -7.45% | 
10 | COC1C(O)C(CO)OC1n1cnc2c(=O)[nH]c(N)nc21 (stereo not given) | 10.5% | 
11 | COC1C(O)C(O)C(O)C(O)C1O (stereo not given) | 10.2% | 
12 | NC1=N[C@H](O)[C@H]2C3O[C@]4(O)O[C@H](C(O)[C@@]2(N1)[C@@H]4O)C3(O)CO (stereo not given in full) | 24.2% | 
13 | C=CC(C)(CCC=C(C)C)OC(=O)c1ccccc1 (stereo not given) | -3.09% [at 115 µM] | 
14 | CCCC(=O)OC/C=C(\C)CCC=C(C)C | -13.2% [at 115 µM] | 
15 | CC1(C)CCc2c([nH]c3ccccc3c2=O)O1 | 12.7% | 
16 | CCCCC/C=C\C/C=C\C/C=C\C=C\C(O)CCCC(=O)O (stereo not given) | -8.78% [at 0.757 µM] | 
17 | COc1c2ccoc2c(OC[C@@H](OC(C)=O)C(C)(C)O)c2oc(=O)ccc12 | 6.51% | 
18 | O=C1C[C@@H](c2ccc(O)c(O)c2)Oc2c1ccc(O[C@@H]1O[C@H](CO)[C@@H](O)[C@H](O)[C@H]1O)c2O | -1.65% | 
19 | C=CCCCCCCCCCCCC(O)CC(O)COC(C)=O (stereo not given) | 2% | 
20 | CC1(C)C[C@@H](O)[C@]2(C)CC[C@]3(C)C(=CCC4[C@@]5(C)CC[C@H](O)[C@](C)(CO)C5CC[C@]43C)[C@@H]2C1 (stereo not given in full) | -2.69% | 

Row | Compound | activity change, negative = inhibition | Potency
21 | COc1cc2c(cc1OC)-c1cc3ccc4c(c3c[n+]1CC2)OCO4 | -13% | 
22 | COc1ccc2ccc(=O)oc2c1CC(=O)C(C)C | 0.0249% | 
23 | Cn1c2ccccc2c2c3c(c4c5ccccc5n(CCC#N)c4c21)CNC3=O |  | 8.63 µM (active)
24 | COc1ccc(-c2cc(=O)c3ccc(O)cc3o2)cc1 | -6.37% | 
25 | COc1cc(C/C=C\c2ccccc2)c(OC)cc1O | -1.49% | 
26 | CCCCN(CCCC)CC(O)c1cc(Cl)cc2c1-c1ccc(Cl)cc1C2=Cc1ccc(Cl)cc1 (stereo not given) | -0.382% | 
27 | CC(C)(O)CC[C@H](OC(=O)c1ccccc1)[C@](C)(O)[C@H]1CC[C@@]2(O)C3=CC(=O)[C@@H]4C[C@@H](O)[C@H](O)C[C@]4(C)C3CC[C@]12C (stereo not given in full) | 5.8% | 
28 | N#CC(=Cc1ccc(O)c(O)c1)C(=O)NCc1ccccc1 | 1.91% | 
29 | O=C[C@H](O)[C@@H](O)[C@H](O[C@H]1O[C@H](CO)[C@@H](O[C@H]2O[C@H](CO)[C@@H](O)[C@H](O)[C@H]2O)[C@H](O)[C@H]1O)[C@H](O)CO | -0.475% | 
30 | CC(C)(OC1OC(CO)C(O)C(O)C1O)[C@H]1Oc2ccc3ccc(=O)oc3c2[C@H]1O (stereo not given in full) | -2.01% | 
31 | CC1=CC2OC3CC4OC(=O)C=CC=CC(=O)OCCC(C)C(O)C(=O)OCC2(CC1)C4(C)C31CO1 (stereo not given) | -91.6% | 
32 | CC1OC(OC2C(CO)OC(OCC3OC(OC(=O)[C@@]45CCC(C)(C)C[C@@H]4C4=CC[C@@H]6[C@@]7(C)CCC(OC8OCC(O)C(O)C8OC8OC(C)C(O)C(O)C8O)[C@@](C)(CO)C7CC[C@@]6(C)[C@]4(C)CC5)C(O)C(O)C3O)C(O)C2O)C(O)C(O)C1O (stereo not given in full) | -8.11% | 
33 | C[C@H]1CC[C@@H]2[C@@H](C)[C@H]3C(C[C@H]4C5CC[C@H]6C[C@@H](O)CC[C@]6(C)C5CC[C@]34C)N2C1 (stereo not given in full) | 2.81% | 
34 | CC(C)C(O)(C(=O)OC[C@@H]1CC[N+]2([O-])CCCC12)C(C)O (stereo not given in full) | 6.68% | 
35 | COc1ccc(-c2coc3cc(OC)ccc3c2=O)cc1 | 11.4% | 
36 | COc1cc(CCC(C)=O)ccc1O | -11.8% [at 115 µM] | 
37 | CCCSSCCC | 0.103% [at 115 µM] | 
38 | CC1(C)OC1COc1c2occc2cc2ccc(=O)oc12 (stereo not given) | 0.778% | 
39 | CCC[C@H]1C[C@H](C(=O)N[C@@H]([C@@H]2O[C@@H](SC)[C@@H](O)[C@@H](O)[C@@H]2O)[C@H](C)Cl)N(C)C1 | 5.72% | 
40 | CC(C)c1cc(C(=O)N2Cc3ccc(CN4CCN(C)CC4)cc3C2)c(O)cc1O |  | 0.968 µM (active)
